# Test results as given in publication PMC12136788.
# In all, about 5,800 sequences were measured (“enrichment r”: median about 0.68, highest 2% from about 11 on). What follows is part of a selection rich in the highest values, with near analogues and random picks from the rest.
# B1: chr1:52238154:52238269:+|CDS|ENSG00000157077|unk|total|mutant (ssRNA)
# RNA: GGGAGUUCUACAGUCCGACGAUCUCUGACCGUCCCGCCAGUGUCUGUUCCCCUUCACAAUUAAAGGAUGACGGAAGUACCGGCCGAGACCCCUCCAUGUCUGCGAUUACAAGUUUAACGGUUGAUUCAGUAAUCUCAUCCCAGCAACAGAGGAUUGAGCAUCA
# B2: chr2:88557131:88557241:-|3pUTR|ENSG00000172071|msi1|total|mutant (ssRNA)
# RNA: GGGAGUUCUACAGUCCGACGAUCGAGGACAAGCCGCACAAACUGUAUAACGGUUUAUGUCCGCCGUUUUACCGUCCUAUUUGCCGCAUUCAACCGCUUUAUUCCUCCGAUGGUUCCCGGGUGGGUUUACAGCUUUUUGUACUUCAACAGAGGAUUGAGCAUCA
# B3: ENSG00000112365:stop:overlap|stop_codon|ENSG00000112365|stop_codon|NA|stop_codon (ssRNA)
# RNA: GGGAGUUCUACAGUCCGACGAUCUCUACACACUGGCAAGAAGCCUUUCUCCUGCCCUGAGUGUAACUUACAGUUUGCUCGCUUAGACAACUUGAAGGCUCACUUGAAAAUUCAUAGCAAGGAGAAGCAUGCUUCAGAUGCCAGCAACAGAGGAUUGAGCAUCA
# B4: ENSG00000066933:stop:overlap|stop_codon|ENSG00000066933|stop_codon|NA|stop_codon (ssRNA)
# RNA: GGGAGUUCUACAGUCCGACGAUCAUAGCUCAGAGAAUUUGAAUAUGGAGUCUGAAUAUGCUAUCUCUGAGAAAUCAGAAGCUUAGCCCUUAGCUCCCUGAAGACAGCUGGCAAGUCUGAACCUUCCAGCAAGUUGCGAAAGCACAACAGAGGAUUGAGCAUCA
# B5: ENSG00000107863:be:win_3701|CDS|ENSG00000107863|bound_else_gene|NA|bound_elsewhere_windowed (ssRNA)
# RNA: GGGAGUUCUACAGUCCGACGAUCUCUUCACAAAUGAUAAAUAUGCUGAUUUUAUUGAAGCCAAUCGUAAAGAAGAUCCUCUAGAUCGUCUGAAAACAUUAAAAAGACUAAUUCACGAUUUGCCUGAACAUCAUUAUGAAACACCAACAGAGGAUUGAGCAUCA
# B6: chr5:43486917:43487111:-|CDS|ENSG00000172244|control|control|control (ssRNA)
# RNA: GGGAGUUCUACAGUCCGACGAUCUUAUAAACCAGGAUCUUCAGAAACCUUGCUAGGAGAAGUUAAUGAAAAUAGAGUAUCAAUAGCAUUGAAAAAAACCUCUGAAAUCCUUCACGAUAUUGACUGUCUUCUAUCAAACUCUAACAACAGAGGAUUGAGCAUCA
# B7: chr10:30820206:30820444:-|three_prime_utr|ENSG00000183621|control|control|control (ssRNA)
# RNA: GGGAGUUCUACAGUCCGACGAUCCUUAUCUAAUCUCCAAAUGAAGAAUGGGCCCAUCUGACAUAUCCUAUGAGCACAAAGCUUAGGGGACUCUUCACCGAAACCUAGACAAAUAUUUGAAUGCAUUUUUUUUUUUUUUUUUUGCAACAGAGGAUUGAGCAUCA
# B8: chr8:65707876:65707977:+|CDS|ENSG00000066855|unk|FALSE|unique (ssRNA)
# RNA: GGGAGUUCUACAGUCCGACGAUCCCUGCUGCCCUCAUAGCAGAGGCUCUGAAAAAGAAAUUUGCUUAUCGGUAUCGAAGUGAUAGCCAAGAUGAAGUUGAAAAAGGAAUUCCAAAGUCUGAAUCAGAGGCCACCUCAGAGAGACAACAGAGGAUUGAGCAUCA
# B9: chr10:113908677:113908778:+|3pUTR|ENSG00000196865|unk|FALSE|bound_elsewhere (ssRNA)
# RNA: GGGAGUUCUACAGUCCGACGAUCAGCUAUGCUCCUUACUUACUUCUUUUAUUAUAAACAAAUUCCUUUGCUUUGGCUGAUACUAGCUGAGUCAUUGAUCAUCAUUGGUACCAUGAUAUUGUAAUCUAUGCUGCUAUUUGGCACCAACAGAGGAUUGAGCAUCA
# B10: chr5:113014749:113014850:+|3pUTR|ENSG00000172795|msi1|total|mutant (ssRNA)
# RNA: GGGAGUUCUACAGUCCGACGAUCUAAAAAUCCUUUUUUACAGUGGUAUCCACAAAAUACUUCUCUGCUUAUAAAUGUUAUUGCCGAAAUCUUUAUUCUGUGCCGGCCGCCUAUUUAAUUGGGUUCCACUGAACCUCAUGGGACCAACAGAGGAUUGAGCAUCA
# B11: chrX:51682015:51682831:-|CDS|ENSG00000283093|control|control|control (ssRNA)
# RNA: GGGAGUUCUACAGUCCGACGAUCCAGUGCCCCCGGGUCCAAGUCGGGGUCGGGAGCCACGCGGCGGCCAAGAGGUGGCUGGGUAGGUGGCGACGGAAGCGCCGCUGGCGGCGGGUCCGGAAGGCGGGCCCCAGAGACCUGCUGCAACAGAGGAUUGAGCAUCA
# B12: chr7:127374855:127374969:-|CDS|ENSG00000048405|unk|FALSE|unique (ssRNA)
# RNA: GGGAGUUCUACAGUCCGACGAUCCCUAGAAGCCAUAUAUCCAAGUGUGGACAAACGAGAAUAUAUUAUUAAGCUAGAACCCAUAGAAACUAAUCAAAAUGCAGUAUUUCAAUAUAUUUCGAGGACUGAUAAUCCUAUUGAAGUCAACAGAGGAUUGAGCAUCA
# B13: chr12:100626600:100626701:+|3pUTR|ENSG00000139354|unk|FALSE|unique (ssRNA)
# RNA: GGGAGUUCUACAGUCCGACGAUCAAUUUUAUCAUCAAGUAUUCCCUUAUAAAACCAAGUAACACUUCUUUAUCAGUAACUUUUAGAACUUAAAAGAAAGCAAAAAGUAAAUGGAAUUGUAGGCAAUUUAUGAAUCCUAGUAGACAACAGAGGAUUGAGCAUCA
# B14: chr5:141515350:141515460:-|3pUTR|ENSG00000131504|msi1_unk|FALSE|overlapping (ssRNA)
# RNA: GGGAGUUCUACAGUCCGACGAUCCUCAGCUUUCCAUCCCCAGCUAGGAAGAAAGAAUGGCACUCUUGGGCUUGGCCCAGAAUUAGAGUUAUUAGAGCAAGAGAGAGCUUAGGAAGCAUGAGGGCAACUAUAGUGAGGCCUUAUCAACAGAGGAUUGAGCAUCA
# B15: chr6:96891104:96891324:-|CDS|ENSG00000123545|unk|FALSE|unique (ssRNA)
# RNA: GGGAGUUCUACAGUCCGACGAUCUAAUCAUAAGCUUUUCCCAGAAACCUGGACUGCUGAGAAAAUAAUGCAGGAAUACCAGUUAGAACAGAAAGAUGUGAAUUCUCUUCUUAAAUAUUUUGUUACUUUUGAAGUCGAAAUCUUCAACAGAGGAUUGAGCAUCA
# B16: chr5:111496093:111496242:-|3pUTR|ENSG00000164211|unk|FALSE|unique (ssRNA)
# RNA: GGGAGUUCUACAGUCCGACGAUCUUUACAUGUAUAGUUAAAUAUUAAAAUUCAUCUCUUGCAGUUCAAUAAAAGCUAUAGUAUAGAUUUUAUUUUUAAGAAGUUUAUAUAAUUCUUUUGUGAACCAAUAUGUAAAACUAGAAUCAACAGAGGAUUGAGCAUCA
# B17: chr6:89631235:89631336:+|3pUTR|ENSG00000135299|msi1|FALSE|unique (ssRNA)
# RNA: GGGAGUUCUACAGUCCGACGAUCUGAAGUUUGAAAGCUCAGAUUAAGCAAGCCAUGCCAAGAAACUGGACGAUGUGUAAGCCUAGACUCUAAAAUUCAAGAUGUGUGAAAUAAUAUAAGUCAAAAGCAAGAAAAACGUAAUCCCAACAGAGGAUUGAGCAUCA
# B18: chr10:87746157:87746259:+|3pUTR|ENSG00000198682|unk|FALSE|unique (ssRNA)
# RNA: GGGAGUUCUACAGUCCGACGAUCAACUGAAGACCAAAUCUUAGCAGGUAAAAGCAAUAUUCUUAUACAUUUCAUAAUAAAAUUAGCUCUAUGUAUUUUCUACUGCACCUGAGCAGGCAGGUCCCAGAUUUCUUAAGGCUUUGUCAACAGAGGAUUGAGCAUCA
# B19: chr6:39540002:39540221:-|CDS|ENSG00000164627|control|control|control (ssRNA)
# RNA: GGGAGUUCUACAGUCCGACGAUCCCACUUGGCUGGCAUGGAUAGACGUGAAUUCAGACAGUCCCAGAGCCCACCCUUCCGCCUAGGAAACCCAGAAGAAGGUCAAAGAAUGCGACUAUCCUCAGCUCCCUCACAGGCCCAGGACAACAGAGGAUUGAGCAUCA
# B20: chr3:120327094:120327202:-|3pUTR|ENSG00000163428|unk|FALSE|unique (ssRNA)
# RNA: GGGAGUUCUACAGUCCGACGAUCGAAGAGAAGUCACCAAACACCUAGGGACAGUCCUAGGCCUAGAAAGCCCUUUAAAGUAAUAGUGAAUUGUUUUAAAAUUAAGUUAUUGAGUGGCCUACUGACUACCAUCCAAAAACCUUUCAACAGAGGAUUGAGCAUCA
# B21: chr4:54297753:54297953:+|3pUTR|ENSG00000134853|msi1|FALSE|unique (ssRNA)
# RNA: GGGAGUUCUACAGUCCGACGAUCUUUUUAUGAUGACAAUCAAAGCCGGCCUGAGAAACACUAUUUGUGACUUUUUAAACGAUUAGUGAUGUCCUUAAAAUGUGGUCUGCCAAUCUGUACAAAAUGGUCCUAUUUUUGUGAAGACAACAGAGGAUUGAGCAUCA
# B22: ENSG00000156687:stop:overlap|stop_codon|ENSG00000156687|stop_codon|NA|stop_codon (ssRNA)
# RNA: GGGAGUUCUACAGUCCGACGAUCACAUUUCAGAAUCCCAGCUUGAUGAAGCCGACUUCAACUACAGCAGGCAAAAUGGACUCUAGUCCACUUCCUCCCAUGAGACAGAGUGAUGGCCAGCUUGGGGACAUUUGCUUUAAAUGGCAACAGAGGAUUGAGCAUCA
# B23: chr17:21001410:21001511:-|3pUTR|ENSG00000124422|msi1_unk|FALSE|overlapping (ssRNA)
# RNA: GGGAGUUCUACAGUCCGACGAUCUAGUACAACUUUUAGACACAGAAAUCUGAAUGACAUAUAUUGUUCUGUGUCAAGAAACUUAGAUUUUUUUUUUAACUAUUUAAAAACGUGAAACCUAUUCUUAGCUCACAGGCCAUGGAGCAACAGAGGAUUGAGCAUCA
# Biological target: T1, UNK ZnF1-6 (called full-length) (human, UniProt Q9C0B0 30-357)
# T1 sequence: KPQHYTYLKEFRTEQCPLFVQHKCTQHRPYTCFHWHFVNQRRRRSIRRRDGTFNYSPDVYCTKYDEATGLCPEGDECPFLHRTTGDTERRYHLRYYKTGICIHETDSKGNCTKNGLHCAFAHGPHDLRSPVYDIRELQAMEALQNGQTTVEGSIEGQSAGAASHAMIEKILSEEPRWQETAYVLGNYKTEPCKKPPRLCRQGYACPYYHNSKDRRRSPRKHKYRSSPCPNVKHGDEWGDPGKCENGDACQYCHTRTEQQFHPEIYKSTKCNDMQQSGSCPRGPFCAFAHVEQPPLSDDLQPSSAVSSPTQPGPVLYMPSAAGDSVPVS
# Experiment: nsRBNS (natural sequence RNA bind-n-seq); RBNS binding buffer (assumed for nsRBNS): 25 mM Tris pH 7.5, 150 mM KCl, 3 mM MgCl2, 0.01% Triton X-100, 500 ug/ml BSA, 20 U/ml SUPERase-In, 4 C; UNK is unkempt and MSI1 is Musashi-1; names of the RNAs are library labels; protein concentration not given here; high values mean tight binding
row,Binder,binding signal [enrichment R]
1,B1,0.482
2,B2,0.471
3,B3,0.948
4,B4,15.4
5,B5,0.382
6,B6,0.69
7,B7,27.7
8,B8,0.424
9,B9,3.85
10,B10,0.567
11,B11,6.11
12,B12,18.1
13,B13,4.55
14,B14,13.3
15,B15,0.645
16,B16,2.13
17,B17,0.227
18,B18,18.7
19,B19,0.794
20,B20,3.46
21,B21,0.454
22,B22,0.56
23,B23,24.9
